The campaign covered roughly 310,000 compounds. About 14,000 (4.5%) showed an effect of 50% or more. The effect is printed as a negative number. This is one part of a sample in which strong results are shown more often than they occur.
Molecular target: human ether-à-go-go-related gene (hERG) potassium channel (human, UniProt Q12809)
Assay: primary screen, population patch clamp on CHO cells stably expressing hERG; higher = less effect of the substance
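Further: peak tail current of the secondary pulse compared with the same well before compound.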

Chain of human ether-à-go-go-related gene (hERG) potassium channel (Q12809 whole entry, looked up): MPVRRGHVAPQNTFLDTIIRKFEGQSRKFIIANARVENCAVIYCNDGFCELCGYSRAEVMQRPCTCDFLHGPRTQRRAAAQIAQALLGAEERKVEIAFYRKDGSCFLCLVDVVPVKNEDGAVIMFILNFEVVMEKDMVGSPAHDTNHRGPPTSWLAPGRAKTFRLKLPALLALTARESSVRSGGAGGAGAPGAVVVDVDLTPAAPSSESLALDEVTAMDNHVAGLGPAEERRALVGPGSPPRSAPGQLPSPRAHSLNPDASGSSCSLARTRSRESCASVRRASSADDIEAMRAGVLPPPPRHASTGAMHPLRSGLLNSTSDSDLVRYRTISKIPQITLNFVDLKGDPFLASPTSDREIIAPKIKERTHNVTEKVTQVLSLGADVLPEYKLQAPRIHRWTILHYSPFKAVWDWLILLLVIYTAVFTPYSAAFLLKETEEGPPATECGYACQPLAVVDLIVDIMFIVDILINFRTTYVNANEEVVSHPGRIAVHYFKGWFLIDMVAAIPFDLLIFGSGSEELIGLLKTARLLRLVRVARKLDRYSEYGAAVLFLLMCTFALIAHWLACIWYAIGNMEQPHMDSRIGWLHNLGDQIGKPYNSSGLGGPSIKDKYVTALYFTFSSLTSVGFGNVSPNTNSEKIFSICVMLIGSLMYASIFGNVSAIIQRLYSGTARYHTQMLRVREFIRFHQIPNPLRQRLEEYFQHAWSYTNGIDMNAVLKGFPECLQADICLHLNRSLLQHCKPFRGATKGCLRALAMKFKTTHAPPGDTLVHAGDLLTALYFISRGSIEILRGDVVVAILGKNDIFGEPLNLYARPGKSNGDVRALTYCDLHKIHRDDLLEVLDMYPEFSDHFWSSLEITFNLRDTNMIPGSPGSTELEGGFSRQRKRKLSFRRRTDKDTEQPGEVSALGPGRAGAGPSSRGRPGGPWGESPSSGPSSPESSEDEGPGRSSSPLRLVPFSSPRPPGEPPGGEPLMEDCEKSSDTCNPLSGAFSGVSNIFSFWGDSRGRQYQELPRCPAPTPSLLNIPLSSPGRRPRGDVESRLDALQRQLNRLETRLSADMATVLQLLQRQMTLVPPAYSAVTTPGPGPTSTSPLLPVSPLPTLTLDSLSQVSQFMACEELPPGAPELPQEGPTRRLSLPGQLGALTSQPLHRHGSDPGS

SMILES	hERG current change (%, negative = inhibition) at 10uM [%]
Cl.OC(CN1C2=NCCN2c2ccccc21)c1ccc2c(c1)OCO2 (centres unmarked)	-63.6
COc1cccc(N2CC(NC(=O)c3cccc4ccccc34)CC2=O)c1 (centres unmarked)	-6.44
O=C(CCNC(=O)c1ccc([N+](=O)[O-])cc1)Nc1ccccc1N1CCCCC1	-34.9
Cn1c(=O)cc(SCC(=O)NCCCN2CCN(c3ccccc3F)CC2)c2ccccc21	-55.5
Cc1ccc2c(C(=O)N3CCN(c4ccccc4)CC3)cc(-c3cccnc3)nc2c1C	4.03
CC(=O)N1CCCC(N2CCN(c3cccc(C(F)(F)F)c3)CC2)C1 (centres unmarked)	-3.73
COc1ccc(N2CCN(C3CCCN(Cc4cccc(OC)c4)C3)CC2)cc1 (centres unmarked)	-64.4
O=C(CSc1nnc(-c2cccnc2)o1)NNC(=O)c1ccc(Br)cc1	2.19
O=C(CSc1ccccc1)NC(=O)NCc1ccccc1	5.87
O=C(Nc1ccccc1)c1cc(S(=O)(=O)Nc2cccnc2)ccc1Cl	-3.06
COc1ccc(OC)c(NC(=O)NCCc2cccc(Cl)c2)c1	10.1
CN(C(=S)Nc1ccc(F)cc1)C(c1ccccc1)c1ccccc1	11.1
O=c1oc(-c2ccccc2NS(=O)(=O)c2ccc3ccccc3c2)nc2ccccc12	22.9
CN(C)CCCN(C(=O)COc1ccc(Cl)cc1)c1nc2ccc(F)cc2s1.Cl	-21.4
Cc1nn(Cc2ccc(Cl)cc2Cl)c(C)c1NC(=O)Cn1nc([N+](=O)[O-])c(Cl)c1C	1.33
O=C(CN1CCN(Cc2ccccc2)C1=O)NCCCN1CCOCC1	5.12
CCc1ccc(OCC(=O)NCCN(C)C)c(Br)c1	-58.4
CSc1cccc(N2CC(C(=O)NCCN3C(=O)S/C(=C\c4cccnc4)C3=O)CC2=O)c1 (centres unmarked)	-68.3
COc1ccc(C(=O)c2cnc[nH]2)cc1OC	10.9
CSc1ccccc1NC(=O)COc1ccc(Cl)cc1Cl	-0.82
COCCn1cc(C(=O)c2ccccc2OCC(=O)Nc2cc(C)on2)cc(C#N)c1=O	10.3
Cc1ccccc1NC(=O)c1ccc(N/N=C/c2ccccc2O)c([N+](=O)[O-])c1	9.72

SMILES	hERG current change (%, negative = inhibition) at 10uM [%]
O=C(O)c1ccn[nH]1	-0.906
N#C/C(=C\c1cccnc1)c1ccc(Br)cc1	-5.44
COc1ccccc1CNC(=O)CCc1c(C)nc2cc(-c3ccccc3OC)nn2c1C	-11.5
COc1ccc(CCNC(C)C(=O)Nc2ccc(S(N)(=O)=O)cc2)cc1 (centres unmarked)	-9.23
Cc1cc(C(=O)COC(=O)C(C)NC(N)=O)c(C)n1Cc1ccco1 (centres unmarked)	10.5
O=C(CN(C1CCCCC1)S(=O)(=O)c1ccc(Br)cc1)NCc1ccncc1	-72.9
CN1CCN(C(=S)C(=O)NCc2ccccc2)CC1	-2.07
COc1ccccc1C(=O)Nc1ccccc1SC	-20.3
CCc1nnc(NC(=O)CCC(=O)NC2CCCC2)s1	-3.36
Cc1ccc(NC(=O)c2cc(S(=O)(=O)N3CCOCC3)cs2)cc1	-8.31
COc1cc(Cl)c(CN2CCCC(CO)(Cc3ccccc3)C2)cc1OC (centres unmarked)	-55.2
CNC(=O)N(O)C1N(/N=C/c2c(F)cccc2Cl)C(=S)SC1(C)C (centres unmarked)	18
COC(=O)c1ccc2c(=O)n(-c3ccccc3)c(SCN3C(=O)c4ccccc4C3=O)nc2c1	11
CCOc1ccc(Cl)cc1S(=O)(=O)N1CCC(C(=O)NCC2CCCO2)CC1 (centres unmarked)	-2.63
COc1ccc(OC)c(CC(=O)O)c1	10.8
CCOC(=O)Oc1ccc2oc(=O)cc(C)c2c1	15.9
O=C(c1cccc2ccccc12)N1CCN(c2ccccc2F)CC1	-9.72
CC(C)CN1CCN(Cc2cccc3c2OCO3)CC1CCO (centres unmarked)	-1.45
CC1=CC(=O)c2c(O)ccc(O)c2C1=O	-42.6
C=CCn1c(=O)c2ccccc2n2c(SCc3c(C(=O)OCC)oc4ccccc34)nnc12	-56.1
CC1(C)S[C@@H]2[C@H](NC(=O)COc3ccccc3)C(=O)N2C1C(=O)OCc1ccccc1 (some centres unmarked)	-48.1
Nc1cc(=O)[nH]c(N2CCN(c3ccccc3)CC2)n1	24.2
